Laboratory results taken from PubChem BioAssay AID1645851 (National Center for Advancing Translational Sciences (NCATS), 2021).
Hit rate of the full screen: of about 140,000 compounds, about 1,200 (0.86%) were called active. No stated cut-off is given here; in the data, active means activity change below about -25%; inactive means the rest. Only a selection was taken, and actives are over-represented in it overall.

Molecular target: Inositol hexakisphosphate kinase 1 (Homo sapiens) (UniProt Q92551)
Sequence (Q92551 whole entry, looked up): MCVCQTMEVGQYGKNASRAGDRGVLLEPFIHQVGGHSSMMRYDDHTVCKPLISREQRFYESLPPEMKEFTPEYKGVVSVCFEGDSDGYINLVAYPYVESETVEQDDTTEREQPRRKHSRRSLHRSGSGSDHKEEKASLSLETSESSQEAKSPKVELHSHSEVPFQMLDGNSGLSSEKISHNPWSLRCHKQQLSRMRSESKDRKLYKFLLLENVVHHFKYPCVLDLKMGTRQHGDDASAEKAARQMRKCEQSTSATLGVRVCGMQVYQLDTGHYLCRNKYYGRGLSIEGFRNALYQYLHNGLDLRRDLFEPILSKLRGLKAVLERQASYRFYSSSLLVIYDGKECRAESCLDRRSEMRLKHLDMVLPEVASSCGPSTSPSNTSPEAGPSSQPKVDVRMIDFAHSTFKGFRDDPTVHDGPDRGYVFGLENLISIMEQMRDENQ
Assay: Primary qHTS assay for small molecule inhibitors of Inositol hexaphosphate kinase 1 (IP6K1); further: series mostly up to about 58 µM
Settings: ADP-Glo luminescence, 2 h, hits give low values
Procedure, shortened: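 ADP-Glo luminescence measures ADP made by human IP6K1 during a 2 h RT reaction with ATP/IP6 (mix at 1.3 mM/130 uM); top library doses 57.5 and 19.1 uM final.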
On the % scale 0 is the no-effect control and ±100 the full control effect.

Activity change, active:
CCOc1ncccc1C(=O)N1CCN(Cc2ccccc2)CC(O)C1 (stereo not drawn) -34.4%, CCOC(=O)c1ccc(NC(=O)CCS(=O)(=O)c2ccc(C)cc2)cc1 -30%, CC(C)(C)c1ccc(C(=O)Nc2cc(Cl)c(Br)cc2C(=O)O)cc1 -35.3%, O=c1c2ccccc2n(Cc2cccc(Cl)c2)c(=O)n1Cc1ccccc1 -26%

Activity change, inactive:
CN(C)c1ccc(CN(C)C2CCc3ccccc3C2)cc1 (stereo not drawn) -16.7%, Cn1nc(C2CCCN(C(=O)NCc3ccccc3)C2)n(Cc2ccccc2)c1=O (stereo not drawn) -4.56%, Cc1cc(=O)n(CC(=O)NCCc2ccc(Cl)cc2)c(N2CCc3ccccc3C2)n1 19.5%, O=C(CN1C(=O)c2cccnc2Oc2ccc(Cl)cc21)NCCc1ccccc1 -2.8%, CC(=O)Nc1ccc(S(=O)(=O)N[C@H]2CO[C@H]3[C@@H]2OC[C@@H]3n2nnnc2-c2ccc(N(C)C)cc2)cc1 2.63%, COc1ccc(OCC2CN(Cc3cccc(F)c3)[S+](=O)([O-])c3cccnc3O2)cc1 (stereo not drawn) 0.413%, COc1ccc(NC(=O)N2CCC(CC(=O)NCc3ccccc3)C2)cc1OC (stereo not drawn) -12.4%, O=C(c1nc(-c2cccnc2)c2cnccn12)N1CCN(c2ncccn2)CC1 8.68%, CCOc1ccccc1NC(=O)C1=C(C)Nc2ncnn2C1c1ccc(NC(C)=O)cc1 (stereo not drawn) -19.2%, Cc1ccccc1C(=O)N1CCCC(C(=O)N2CCC(c3ccccc3)CC2)C1 (stereo not drawn) -2.33%, CCOc1ccc(CC(=O)NC2CCN(c3cc(-c4ccc(F)cc4)[nH]n3)CC2)cc1OCC 22.5%, O=C(NCc1ccccc1)c1c(-c2ccccc2)cc(=O)n2c1CCCC2 5.1%, Cc1ccccc1NC(=O)c1c(NC(=O)c2ccccc2F)sc2c1CCC(C)C2 (stereo not drawn) -11.5%, COCCn1c(=O)n([C@H]2CCCN(C(=O)CCc3ccccc3)C2)c2ncccc21 6.71%, Cc1ccccc1N1CCCN(Cc2nc(-c3ccccn3)no2)CC1 -0.56%, CCN(CC)CCNC(=O)C12CCCC=C1N(Cc1ccccc1)C(=O)CC2 (stereo not drawn) 7.12%, CC(C)(C)OC(=O)N1CCC(c2c(C(=O)NCc3ccccn3)cnn2-c2ccc(F)cc2)CC1 -1.08%, CN(C)C[C@@H]1CN(c2ccncn2)C[C@H]1NC(=O)c1cc(C2CC2)[nH]n1 3.23%, COc1ccccc1-c1cc(-c2cccc([S+](C)(=O)[O-])c2)c2onc(C)c2n1 2.9%
